Compound activity (PubChem BioAssay)
CF NFkB inh: cystic fibrosis NF-kB activation inhibition. KKLEB NF-kB-GFP reporter, PAF-induced, GFP fluorescence overnight. inhibition, % at 5 µM. actives 0.86% (n = 360,000). AID 588850;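 active means at least 50% inhibition at 5 µM, scaled per plate between neutral and stimulator controls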;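 further: PAF is a Pseudomonas aeruginosa culture filtrate used as stimulus; plate controls were PAF-stimulated DMSO wells for no effect and unstimulated DMSO wells for full effect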
TWEAK Fn14 block: inhibitors of TWEAK-Fn14 interaction signaling | TWEAK-stimulated Fn14 reporter cells, luciferase luminescence, 8 h | inhibition, % at 10 µM | actives 2% (n = 360,000) | AID 1159606; in the data active means inhibition above about 50%
Peg3 promoter: Peg3 promoter activity inhibition; HeLa PEG-Prom luciferase reporter, luminescence, overnight; inhibition, % at 20 µM; actives 1.7% (n = 360,000);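 active means inhibition of at least 50% at 20 µM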
HIF-2a block: HIF-2a inhibition | inhibition, % at 18.8 µM | 786-0 RCC cells HIF-2a reporter, luciferase luminescence, overnight | AID 624352 | actives 0.72% (n = 360,000);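 active means inhibition of the luminescence signal of 40% or more relative to plate controls, in a single-dose primary screen at 18.75 µM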
TROY NFkB inh: inhibitors of TROY-dependent NF-kB signaling | Q293 LMP1-TROYcd NF-kB luciferase reporter, 4 h | inhibition, % at 10 µM | actives 0.98% (n = 360,000);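 active means compounds whose plate-normalised and pattern-corrected inhibition of the luciferase reporter signal at the single screening dose is 50% or more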
KKLEB cytotox: counter-screen for CF NF-kB inhibitors: cytotoxicity; actives 0.36% (n = 360,000); AID 602141; KKLEB CF airway cells viability, ATPlite luminescence, overnight; active compounds read low; cells stimulated with P. aeruginosa culture filtrate; activity change (cytotoxicity), % at 5 µM;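 active means corrected activity change at or below -50% at 5 µM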
Starred values were filed as active, the others as inactive; . = not tested or not shown. The list is not random: actives were taken first. Their share in the collection is about 3.9%.

SMILES | CF NFkB inh | TWEAK Fn14 block | Peg3 promoter | HIF-2a block | TROY NFkB inh | KKLEB cytotox
CCn1c(SCC(N)=O)nc2cc(S(=O)(=O)N3CCOCC3)ccc21 | 9 | 22 | -1 | 14 | 0 | 0
Cn1nc(Cc2cccc3ccccc23)c(C#N)c1N | 7 | 32 | 13 | 14 | 16 | 3
CCOc1ccc(CNc2ccc(N3CCCC3)cc2)cc1 | 10 | 55* | -8 | -52 | 40 | -8
CCOC(=O)c1cnn(-c2nc3c(C)cccc3s2)c1C | 11 | -25 | -44 | -35 | -43 | -1
COc1ccccc1/C=C/C(C)=O | -14 | -2 | 8 | 9 | -26 | 6
CCN(CC(=O)Nc1ccccc1OC)C(=O)CN1C(=O)NC(C)(c2ccc(C)cc2)C1=O (configuration not stated) | 1 | 8 | 1 | 3 | -9 | -16
COCCn1c(C)cc(/C=C2/NC(=O)N(c3cccc(Cl)c3)C2=O)c1C | 23 | 82* | -216 | -14 | 81* | -17
NCc1csc(Nc2nncc3ccccc23)n1 | 30 | -23 | -85 | -6 | -36 | -28
COc1cc([N+](=O)[O-])cc(/C=N/NC(=O)c2ccc(C)nc2)c1O | -4 | 10 | 6 | 5 | -8 | 0
O=Nc1c2cc3ccccc3[nH]c-2c2ccccc12 | -38 | 39 | -263 | -140 | 2 | -4
COc1cc(OC)nc(C(NC(=O)C2CCN(Cc3c[nH]c4ccccc34)CC2)c2ccc(Cl)cc2)n1 (configuration not stated) | 14 | -13 | 101* | -1 | 18 | -21
CC(O)(c1cccnc1)c1nc(-c2cccc(C#N)c2)cs1 (configuration not stated) | -26 | -3 | 8 | -4 | 6 | 12
OCCN1CCN(C2Cc3cc(Cl)ccc3Sc3ccc(Cl)cc32)CC1 (configuration not stated) (tested in a mixture with another compound) | 17 | -2 | 65* | 13 | 2 | -16
COC(=O)CCCn1c(C)cc(C(=O)CCl)c1C | 23 | 13 | 51* | 21 | 9 | 21
O=C(NCc1cccc(Cl)c1)c1cccc(S(=O)(=O)N2CCCC2)c1 | 4 | -4 | 1 | 12 | 0 | -6
O=C(O)c1cc(O)ccc1NC(=O)C(c1ccccc1)c1ccccc1 | -19 | 110* | -1 | 25 | 61* | 8
CC1c2cc3c(cc2CCN1C(=O)c1ccc(C(F)(F)F)cc1)OCCCO3 (configuration not stated) | 11 | -1 | 17 | 2 | 10 | -8
CC(O)(c1cccc(F)c1)c1nc(-c2cccc(C#N)c2)cs1 (configuration not stated) | -10 | -2 | 12 | 1 | 8 | -14
COC(=O)c1ccc(C(=O)OC)c(NC(=O)N2c3ccccc3Sc3ccccc32)c1 | 54* | -34 | 16 | 12 | 0 | -54*
CCCC/C=C1\CCc2c([nH]c3ccccc23)C1=O | -37 | -41 | -179 | -240 | -56 | -9
COc1ccc(C(=O)N/C(=C/c2ccc(Cl)cc2)C(=O)Nc2ccc(C(=O)O)cc2)cc1 | 1 | 100* | 22 | 12 | -24 | -6
Cc1cccc(NC(=O)C23CCC(C)(C(=O)O2)C3(C)C)c1 (configuration not stated) | -6 | 3 | 17 | 10 | 4 | -5
CN1CCN(C(=O)CCN2C(=O)/C(=C/c3ccccc3Cl)SC2=S)CC1 | 20 | 23 | 59* | 12 | 18 | 5
O=C(Nc1ccccc1)c1cccc(NC(=O)c2ccco2)c1 | 9 | 101* | -8 | -3 | -3 | -16
O=C(NCc1ccc(Cl)cc1)c1ccc(CNc2c(N3CCOCC3)c(=O)c2=O)cc1 | 10 | 8 | 5 | 14 | -3 | -12
SMILES | CF NFkB inh | TWEAK Fn14 block | Peg3 promoter | HIF-2a block | TROY NFkB inh | KKLEB cytotox
Fc1cccc2sc(Nc3nc4cc5c(cc4s3)OCO5)nc12 | -16 | -25 | -327 | -193 | -70 | -2
CC(=O)Oc1cc(O)c2c(=O)c(OC(C)=O)c(-c3ccc(OC(C)=O)c(OC(C)=O)c3)oc2c1 | 43 | 68* | -15 | -119 | 28 | -17
CCOC(=O)C1(CCOc2ccccc2)CCN(Cc2ccc(CO)o2)CC1 | 0 | -5 | 25 | 18 | 11 | 10
O=C(OCC(=O)N1CCCCCC1)c1ccc[nH]c1=O | -20 | 3 | 0 | 3 | 0 | 9
OC(CCN1CCCC1)(c1ccccc1)C1CCCCC1 (configuration not stated) | -12 | 5 | -15 | -13 | -5 | 14
COCCCn1nnnc1SCC(=O)Nc1nc2ccccc2s1 | 5 | 2 | 2 | -5 | 81* | -2
CCN(CC)CCNc1cc(C)nc2c1C(=O)C(=O)C=C2N1CCCCC1 | -7 | -5 | 74* | -9 | 10 | 14
O=c1c2cc(C(F)(F)F)ccc2sn1-c1ccccc1 | 51* | 44 | -83 | -242 | 32 | -10
Cc1nnc(SC(C)C(=O)NC2CCCc3ccccc32)n1-c1ccccc1 (configuration not stated) | 5 | -5 | 10 | 16 | 1 | 5
CCOC(=O)N1CCC(NC(=O)c2cccn3c(=O)c4cc(Br)ccc4nc23)CC1 | -31 | -31 | 10 | -2 | 0 | 5
O=[N+]([O-])c1ccc(F)cc1OCc1cccc(S(=O)(=O)N2CCOCC2)c1 | 11 | -8 | -12 | 23 | -5 | 5
N/C(=N\OC(=O)c1ccccc1Cl)c1ccc(Cl)cc1 | 0 | 32 | -208 | -162 | 16 | -2
CCCc1[nH]c2ccc(C#N)cc2c1CCC | 29 | 39 | 47 | -4 | 53* | -12
CCOC(=O)c1c(C)[nH]c(C(=O)N/N=C/c2cc([N+](=O)[O-])ccc2O)c1C | -7 | 77* | 24 | -58 | 77* | -8
CC(=O)Nc1cc(-c2ccc(N3CCN(C)CC3)cc2)cn2c(-c3ccc(F)c(Cl)c3)cnc12 | 3 | -20 | 75* | -10 | 23 | -15
CC(C)(C)OC(=O)N1CCN(Cc2ccc(F)c(B(O)O)c2)CC1 | -7 | 18 | 3 | -1 | -8 | 11
COc1ccc(CCNc2ncnc3sc(C)cc23)cc1OC | 5 | 76* | 12 | 7 | 32 | -3
Cc1ccc(/C=N/NC(=O)c2c[nH]c3ccccc23)o1 | -3 | -32 | -56 | -121 | -28 | -3
Cc1cccc(NC(=O)c2cc([N+](=O)[O-])ccc2Cl)c1O | -26 | -12 | -21 | -9 | -12 | -5
O=[N+]([O-])c1cc(-c2csc(NCCc3nc4cc(Cl)c(Cl)cc4n3CCCO)n2)ccc1Cl | -16 | 29 | 92* | 3 | 15 | -22
CCn1c(NC(=O)Nc2ccccc2OC)nc2ccccc21 | -4 | 62* | -9 | -11 | . | 2
